# Results filed as inconclusive are left out. Unmarked numbers belong to inactive results. The source made the active and inactive calls. Calls follow the shape of the dose curve; as a rule, active = well fitted activation curve with a large enough effect in the repeat runs; inconclusive = weak or mixed curves; inactive = flat fitted curve, though single readings scatter.
# Test: A CellTox Green Cytotoxicity Assay to monitor cytotoxicity in HEK293 cells - 8 hour (AID 1224884); also: nearly all actives have a fitted effect of over 35% in size
# Conditions: CellTox Green fluorescence; series mostly up to 76.8 µM; cytotoxicity increase: at the top concentration
# Outline: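 Homogeneous no-lysis format: HEK293 cell suspension mixed with CellTox Green reagent, seeded, incubated 5 h at 37 C/5% CO2, then dosed by pintool with compound in DMSO.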
# % is scaled to controls: 0 for no effect and ±100 for the full control effect; potency is read from the fitted curve at half-maximal effect.
SMILES,cytotoxicity increase,Potency
Cc1ccc(N=Nc2c(O)ccc3ccccc23)c(C)c1,-13% [at 35.3 µM],
C/C=C/C(=O)OCC(C)C,-5.61%,
CN1CCN(CCCN2c3ccccc3Sc3ccc(C(F)(F)F)cc32)CC1,,23.9 µM (active)
CC(C)(C)c1cc(CCC(=O)OCCSCCOC(=O)CCc2cc(C(C)(C)C)c(O)c(C(C)(C)C)c2)cc(C(C)(C)C)c1O,10.9% [at 35.3 µM],
C=Cc1ccncc1,-0.17%,
CCCCCN=C(N)N/N=C/c1c[nH]c2ccc(OC)cc12,,15.1 µM (active)
CCN(CC)c1ccc(N=Nc2ccccc2)cc1,-23.4%,
O=C1CCC/C=C\CCCCCCCCCC1,-2.04%,
Brc1cc(Br)cc(Br)c1,1.74%,
N#Cc1ccc(C/C(=N/NC(=O)Nc2ccc(OC(F)(F)F)cc2)c2cccc(C(F)(F)F)c2)cc1,7.85%,
CSc1nnc(C(C)(C)C)c(=O)[nH]1,-0.142%,
CCOC(=O)OC(=O)OCC,0.795%,
O=C(CCCCCCCCc1cccnc1)N1CCC(C=C(c2ccccc2)c2ccccc2)CC1,1.57%,
CCN(CC)c1ccc(C=O)c(O)c1,1.77%,
COc1cc(/C=C/C(=O)CC(=O)/C=C/c2ccc(O)c(OC)c2)ccc1O,,49.3 µM (active)
CC(C=O)c1ccccc1 (configuration not stated),-18.1%,

SMILES,cytotoxicity increase,Potency
C=CC(=O)O[C@H]1C[C@@H]2CC[C@@]1(C)C2(C)C,1.33%,
CCC1(C)C(=O)N(Cl)C(=O)N1Cl (configuration not stated),1.12%,
CN[C@H]1CC[C@@H](c2ccc(Cl)c(Cl)c2)c2ccc(S(N)(=O)=O)cc21,,54.9 µM (active)
CC/C=C(\C)C=O,-7.53%,
O=C(Nc1ccc([N+](=O)[O-])cc1)Nc1ccc([N+](=O)[O-])cc1 (tested in a mixture with another compound),-0.401% [at 35.3 µM],
O=C(NCc1ncc(C(F)(F)F)cc1Cl)c1c(Cl)cccc1Cl,11.9%,
CCCCCCCCCCCCS(=O)(=O)Cl,-0.511% [at 15.8 µM],
Cc1cccc2c1ccc1ccccc12,17.2%,
CC(=O)CC(N)=O,-14.3%,
CCc1cccc(C)c1N(C(=O)C(=O)O)C(C)COC (configuration not stated),-5.76%,
CCC(=O)OC/C=C(\C)CCC=C(C)C,3.65%,
CCCCC/C=C\C=C\C(=O)OCC,5.5%,
CCCC(C)C=O (configuration not stated),-3.06%,
C=Cc1ccc(O)c(OC)c1,8.97%,
Cc1cc(Br)ccc1NC(=O)CCl,-5.11%,
c1ccc2cc3c4ccccc4c4ccccc4c3cc2c1,-0.222%,

# — PubChem BioAssay (Tox21)
